# From PubChem BioAssay
# The source made the active and inactive calls.
# Legend:
# [1] = optical density shifts of acrAB sulA E. coli – strain DRC41, OD650, 48 h, E. coli filamentation inducer project, primary screen (AID 1152); details: higher = more signal, called active from +8 up or from −8 down;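 further: E. coli MC1000 strain DRC41 lacking acrAB efflux pump and sulA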
# [2] = probe aLefty1 binding on compound microarray – biochemical, small-molecule microarray, 635/667 nm fluorescence, primary screen (AID 1153); details: higher = more signal;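 further: score merges spot fluorescence with signal-to-noise ratio from the scanned slide images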
# [3] = plasmodial surface anion channel blockers, osmotic lysis – cell-based, P. falciparum Indochina, OD700, 1 h, primary screen (AID 1154); details: P. falciparum Indochina infected RBC osmotic lysis, higher = more signal, called active from +8 up or from −8 down
# [4] = plasmodial surface anion channel blockers, osmotic lysis – cell-based, P. falciparum Indochina, OD700, 2 h, primary screen (AID 1155);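 further: lysis reports solute entry through the parasite surface anion channel PSAC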; details: P. falciparum Indochina infected erythrocytes, higher = more signal, called active from +8 up or from −8 down
# [5] = changes in parasitized red cell lysis, either direction – P. falciparum Indochina, OD700, 3 h, PSAC antagonist project, primary screen (AID 1156); details: P. falciparum-infected erythrocytes, osmotic lysis, higher = more signal, called active from +8 up or from −8 down
# [6] = plasmodial surface anion channel blockers, osmotic lysis – cell-based, P. falciparum Indochina, OD700, 18 h, primary screen (AID 1157); details: P. falciparum Indochina infected erythrocytes, osmotic lysis OD700, 18 h; higher = more signal, called active from +8 up or from −8 down
# [7] = S6 kinase pathway phospho-S6 level changes – cell-based, A549, cytoblot, luminescence, serum-stimulated, primary screen (AID 1158); details: 5 h, higher = more signal;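 further: serum-stimulated A549 lung adenocarcinoma cells; signal is phosphorylated S6 detected by cytoblot immunostaining with HRP secondary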
# [8] = target: NADPH oxidase 2 (Homo sapiens) (UniProt P04839); assay: compounds shifting NOX2 Amplex Red fluorescence – cell-based, HEK293-NOX2, PMA-stimulated, NOX inhibitor project, primary screen (AID 1159); details: 45 min, higher = more signal, called active from +8 up or from −8 down; further: test concentration not given here
# [9] = target: NADPH oxidase 4 (Homo sapiens) (UniProt Q9NPH5); assay: compounds shifting NOX4 Amplex Red fluorescence – cell-based, HEK293-NOX4, tetracycline-induced, NOX inhibitor project, primary screen (AID 1160); details: HEK293-NOX4, Amplex Red H2O2 fluorescence, 45 min; higher = more signal, called active from +8 up or from −8 down
# [10] = target: NADPH oxidase 5 (Homo sapiens) (UniProt Q96PH1); assay: compounds shifting NOX5 Amplex Red fluorescence – cell-based, HEK293-NOX5, NOX inhibitor project, primary screen (AID 1161); details: HEK293-NOX5, ionomycin, 45 min, higher = more signal
# [11] = compound effects on lung adenocarcinoma cell viability – A549, calcein-AM fluorescence, 48 h, basal, profiling panel (AID 1162); details: higher = more signal; further: test concentration not given here
# [12] = compound effects on differentiated 3T3-L1 adipocyte viability – cell-based, 3T3-L1 adipocytes, calcein-AM fluorescence, 48 h, basal, profiling panel (AID 1163); details: 3T3-L1 adipocytes viability, higher = more signal; further: test concentration not given here
# [13] = compound effects on hepatocellular carcinoma cell viability – HepG2, calcein-AM fluorescence, 48 h, basal, profiling panel (AID 1164); details: higher = more signal; further: test concentration not given here
# [14] = compound effects on multiple myeloma cell viability – MM1S, calcein-AM fluorescence, 48 h, basal, profiling panel (AID 1165); details: higher = more signal;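 further: viability of MM1S multiple myeloma cells under basal unstimulated conditions; test concentration not given here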
# [15] = calcein-AM signal in unstimulated myeloma cells – cell-based, calcein-AM fluorescence, 48 h, PK04 Diversity Set, profiling panel (AID 1166); details: RPMI8226 myeloma viability, higher = more signal;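 further: cells grown under basal conditions without added stimulus; test concentration not given here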
# [16] = JC-1 mitochondrial signal, unstimulated HepG2 cells – cell-based, JC-1 fluorescence, 24 h, 100 nL compound, profiling panel (AID 1167); details: HepG2 mitochondrial potential, higher = more signal; further: test concentration not given here
# [17] = JC-1 mitochondrial signal, unstimulated adipocytes – cell-based, JC-1 fluorescence, 3T3-L1 adipocytes, 24 h, 100 nL compound, profiling panel (AID 1168); details: JC-1 mitochondrial fluorescence, higher = more signal, called active from +8 up or from −8 down; further: test concentration not given here
# [18] = JC-1 mitochondrial signal, unstimulated myeloma cells – cell-based, JC-1 fluorescence, RPMI8226, 24 h, 100 nL compound, profiling panel (AID 1169); details: JC-1 mitochondrial potential fluorescence, higher = more signal; further: test concentration not given here
# [19] = JC-1 mitochondrial signal, unstimulated MM1S myeloma – cell-based, JC-1 fluorescence, 24 h, 100 nL compound, profiling panel (AID 1170); details: MM1S mitochondrial potential, higher = more signal; further: test concentration not given here
# [20] = resazurin metabolic signal in A549 cells – cell-based, resazurin fluorescence, 24 h, PK04 Diversity Set, profiling panel (AID 1171); details: A549 viability, higher = more signal, called active from +8 up or from −8 down; further: test concentration not given here
# Sequence of NADPH oxidase 2 (Homo sapiens) (P04839 whole entry, looked up): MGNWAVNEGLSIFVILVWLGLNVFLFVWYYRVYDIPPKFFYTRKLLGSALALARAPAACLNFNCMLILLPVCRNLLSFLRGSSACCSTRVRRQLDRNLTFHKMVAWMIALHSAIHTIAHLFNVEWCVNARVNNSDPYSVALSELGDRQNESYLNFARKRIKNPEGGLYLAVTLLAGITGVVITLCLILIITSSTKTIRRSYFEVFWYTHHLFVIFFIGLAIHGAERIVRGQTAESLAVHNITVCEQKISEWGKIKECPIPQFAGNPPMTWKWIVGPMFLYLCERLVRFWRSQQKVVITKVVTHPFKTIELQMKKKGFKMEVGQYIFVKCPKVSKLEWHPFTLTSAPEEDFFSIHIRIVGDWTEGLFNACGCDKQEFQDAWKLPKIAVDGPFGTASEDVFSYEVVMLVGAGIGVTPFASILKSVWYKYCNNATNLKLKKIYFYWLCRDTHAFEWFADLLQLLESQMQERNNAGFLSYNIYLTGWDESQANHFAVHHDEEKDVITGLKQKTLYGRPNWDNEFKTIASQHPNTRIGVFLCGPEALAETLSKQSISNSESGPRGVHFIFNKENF
# Sequence of NADPH oxidase 4 (Homo sapiens) (Q9NPH5 whole entry, looked up): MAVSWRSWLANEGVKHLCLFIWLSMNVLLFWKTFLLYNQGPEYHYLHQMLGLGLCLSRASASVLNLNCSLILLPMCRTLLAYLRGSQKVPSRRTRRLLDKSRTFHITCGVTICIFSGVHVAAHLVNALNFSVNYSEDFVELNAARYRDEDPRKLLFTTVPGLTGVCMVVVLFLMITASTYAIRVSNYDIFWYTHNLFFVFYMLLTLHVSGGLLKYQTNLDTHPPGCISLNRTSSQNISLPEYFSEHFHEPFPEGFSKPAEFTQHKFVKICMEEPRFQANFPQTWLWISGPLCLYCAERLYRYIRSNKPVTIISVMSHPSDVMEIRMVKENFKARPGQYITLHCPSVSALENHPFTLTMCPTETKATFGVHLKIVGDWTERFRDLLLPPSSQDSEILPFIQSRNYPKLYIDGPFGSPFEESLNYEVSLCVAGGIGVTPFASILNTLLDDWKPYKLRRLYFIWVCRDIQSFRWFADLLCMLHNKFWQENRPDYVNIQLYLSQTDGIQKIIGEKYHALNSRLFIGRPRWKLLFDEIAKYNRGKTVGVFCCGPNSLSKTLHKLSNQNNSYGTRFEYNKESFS
# Sequence of NADPH oxidase 5 (Homo sapiens) (Q96PH1 whole entry, looked up): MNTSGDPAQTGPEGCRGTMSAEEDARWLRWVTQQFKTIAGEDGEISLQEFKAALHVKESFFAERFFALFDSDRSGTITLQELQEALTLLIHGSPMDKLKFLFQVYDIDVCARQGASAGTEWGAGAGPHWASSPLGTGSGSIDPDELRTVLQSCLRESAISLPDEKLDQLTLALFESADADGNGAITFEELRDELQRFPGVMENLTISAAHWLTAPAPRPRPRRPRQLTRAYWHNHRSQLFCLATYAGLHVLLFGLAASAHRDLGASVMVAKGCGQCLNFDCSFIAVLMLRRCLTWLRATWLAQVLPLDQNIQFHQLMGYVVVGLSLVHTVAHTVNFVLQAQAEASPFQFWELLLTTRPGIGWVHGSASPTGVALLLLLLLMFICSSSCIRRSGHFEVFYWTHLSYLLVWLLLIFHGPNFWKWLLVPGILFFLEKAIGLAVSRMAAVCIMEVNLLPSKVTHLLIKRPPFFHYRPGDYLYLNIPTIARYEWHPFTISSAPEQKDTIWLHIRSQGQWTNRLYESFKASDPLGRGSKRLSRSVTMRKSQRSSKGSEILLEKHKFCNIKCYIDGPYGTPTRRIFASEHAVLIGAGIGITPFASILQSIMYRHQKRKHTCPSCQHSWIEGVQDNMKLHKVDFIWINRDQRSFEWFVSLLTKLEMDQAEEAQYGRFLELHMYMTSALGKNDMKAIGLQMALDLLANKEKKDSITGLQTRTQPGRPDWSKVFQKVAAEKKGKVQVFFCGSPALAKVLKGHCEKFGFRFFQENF
Compound,z-score [1],composite z-score [2],z-score [3],z-score [4],z-score [5],z-score [6],z-score [7],z-score [8],z-score [9],z-score [10],z-score [11],z-score [12],z-score [13],z-score [14],z-score [15],z-score [16],z-score [17],z-score [18],z-score [19],z-score [20]
Cc1ccc(S[C@]2(C(=O)O)CC(=O)N(Cc3ccccc3C(F)(F)F)[C@@H]2c2ccc(CO)cc2)cc1,0.281 (inactive),-0.109,4.63 (inactive),0.388 (inactive),0.0934 (inactive),0.231 (inactive),-0.854,0.375 (inactive),0.152 (inactive),0.476,0.391,-0.208,0.775,-0.804,0.393,0.143,0.998 (inactive),0.171,-0.446,0.142 (inactive)
COCCOC(=O)N1C(=O)[C@@]2(c3cc(C#CCC(C(=O)OC)C(=O)OC)ccc31)[C@H](C(=O)N1CCCCCCC1)[C@H]1C(=O)O[C@H](c3ccccc3)[C@H](c3ccccc3)N1[C@@H]2c1ccc(O)cc1,0.683 (inactive),2.46,0.915 (inactive),0.444 (inactive),0.678 (inactive),0.336 (inactive),-0.0955,1.32 (inactive),-0.378 (inactive),1.01,-0.0336,1.25,-0.125,-0.575,-1.39,0.503,1.1 (inactive),0.439,0.579,0.616 (inactive)
CCOC(=O)C[C@H]1[C@H](OC(=O)c2ccccc2-c2ccccc2)[C@@H](NC(=O)c2ccccc2)c2cc(OCCCO)ccc2N1C(=O)Cc1ccc(OC)cc1,-0.81 (inactive),-0.193,2.01 (inactive),0.318 (inactive),-0.338 (inactive),0.109 (inactive),0.0269,0.639 (inactive),1.22 (inactive),0.327,1.29,0.182,0.144,-0.128,0.206,1.02,-0.387 (inactive),-1.04,0.277,0.995 (inactive)
COCCOC(=O)N1C(=O)[C@@]2(c3ccccc31)[C@H](c1ccc(OCCO)cc1)N1[C@H](c3ccccc3)[C@H](c3ccccc3)OC(=O)[C@H]1[C@@H]2C(=O)NC[C@H](O)c1ccccc1,-0.769 (inactive),0.643,7.9 (inactive),1.94 (inactive),0.0925 (inactive),0.728 (inactive),-0.575,1.28 (inactive),0.989 (inactive),0.894,-0.332,0.754,0.349,-0.991,-2.39,-0.32,0.988 (inactive),0.199,-0.864,-1.16 (inactive)
COC(=O)[C@@]1(Cc2ccc(OC)cc2)[C@H]2c3cc(C(=O)N(C)C)n(Cc4cc(C)n(C)n4)c3C[C@H]2CN1C(=O)c1ccccc1,-1.82 (inactive),0.396,2.11 (inactive),0.498 (inactive),1.45 (inactive),0.544 (inactive),0.355,0.27 (inactive),-1.52 (inactive),-3.56,-0.892,0.336,-0.384,-0.407,-1.77,1.57,-0.938 (inactive),0.534,-0.228,-1.9 (inactive)
CCN(CC)c1ccc(N2CC=CC34O[C@@H]5/C=C\CCCOC(=O)C5[C@H]3C(=O)N(CCCCCCO)[C@@H]4C2=O)cc1 (stereo not given in full),1.75 (inactive),0.135,1.78 (inactive),-0.475 (inactive),0.625 (inactive),-0.354 (inactive),1.66,0.274 (inactive),0.275 (inactive),1.36,0.626,0.554,1.24,0.0885,0.0026,1.09,0.587 (inactive),-0.25,0.0342,0.0444 (inactive)
COC(=O)[C@@]1(Cc2ccc(F)cc2)[C@@H]2[C@@H](CC(=O)[C@H]2CC(=O)C(=O)N2CCCC2)CN1C(=O)c1ccccc1,-1.75 (inactive),1.33,1.76 (inactive),0.367 (inactive),0.747 (inactive),0.935 (inactive),-0.502,0.67 (inactive),0.478 (inactive),1.28,-0.974,-0.0508,-0.191,-2,-1.73,0.129,-1.52 (inactive),-0.96,-1.25,-0.919 (inactive)
Cc1ccc(N2C(=O)c3ccccc3[C@](C)(C(=O)NC(C)C)[C@@H]2c2ccc(CO)cc2)nc1,1.07 (inactive),-0.275,0.641 (inactive),0.414 (inactive),0.18 (inactive),0.232 (inactive),0.274,0.358 (inactive),-0.357 (inactive),-0.363,-0.465,0.92,-1.37,-1.03,-1.35,-0.42,-0.424 (inactive),-0.586,1.34,0.0095 (inactive)
O=c1c2ccc(Br)cc2nc(-c2ccccc2)n1Cc1cccc(O)c1,0.421 (inactive),0.748,15.7 (active),3.45 (inactive),0.386 (inactive),1.73 (inactive),-0.404,-1.84 (inactive),-1.05 (inactive),-1.99,-0.277,1.02,0.196,-0.115,0.195,-0.0225,-0.525 (inactive),0.385,-0.258,0.0972 (inactive)
